Measurements from article PMC5540273 (PLoS ONE, 2017).

Columns and labels:
Conditions in all cases: concentration: 1 μM, replicates: in singlicate; n = 1
[1] = tested on: MAP3K3
[2] = tested on: MAP3K4
[3] = tested on: MAP4K2
[4] = tested on: MAP4K3
[5] = tested on: MAP4K4
[6] = tested on: MAP4K5
[7] = tested on: MAPKAPK2
[8] = tested on: MAPKAPK5
[9] = tested on: MARK1
[10] = tested on: MARK2
[11] = tested on: MARK3
[12] = tested on: MARK4
[13] = tested on: MAST1
[14] = tested on: T1, MEK1
T1 construct: gene MAP2K1

[15] = tested on: T2, MEK2
T2 construct: gene MAP2K2

[16] = tested on: T3, MEK3
T3 construct: gene MAP2K3

[17] = tested on: T4, MEK4
T4 construct: gene MAP2K4

[18] = tested on: T5, MEK5
T5 construct: gene MAP2K5

[19] = tested on: T6, MEK6
T6 construct: gene MAP2K6

[20] = tested on: MELK
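Further: KINOMEscan kinase panel screen.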

Structure (SMILES)	%Inh [1] [%]	%Inh [2] [%]	%Inh [3] [%]	%Inh [4] [%]	%Inh [5] [%]	%Inh [6] [%]	%Inh [7] [%]	%Inh [8] [%]	%Inh [9] [%]	%Inh [10] [%]	%Inh [11] [%]	%Inh [12] [%]	%Inh [13] [%]	%Inh [14] [%]	%Inh [15] [%]	%Inh [16] [%]	%Inh [17] [%]	%Inh [18] [%]	%Inh [19] [%]	%Inh [20] [%]
CCn1c(-c2ccncc2)nc2cnccc21 [SB-735216]	10	23	12	0	1	0	16	29	16	100	96.1	8	37	5	11	34	7	25	0	0
Cc1ccc(C)c(NC(=O)NCCNc2ccnc(Nc3ccc(F)cc3)n2)c1 [GSK1379878]	0	0	0	0	0	0	0	0	0	0	0	9	0	0	0	11	0	43	0	4
Fc1cccc(COc2ccc(Nc3ncnc4sc(-c5ccc[nH]5)cc34)cc2Cl)c1 [GW707818]	0	11	7	4	5	3	9	0	12	1	13	14	1	0	0	0	2	27	0	13
N#Cc1ccc(Oc2ccc(Nc3ncnc4cc[nH]c34)cc2Cl)cc1	27	9	0	24	37	27	0	21	3	0	0	0	38	22	39	37	0	44	19	25
CCc1nc(-c2cccc(C)c2)c(-c2ccnc(NC(=O)c3ccccc3)c2)s1	22	0	0	0	–	0	0	0	–	0	0	28	25	5	2	7	4	54	0	22
Cn1ccc2ncnc(Nc3ccc(Oc4cccc(Cl)c4)c(Cl)c3)c21	15	17	14	0	1	0	0	14	0	25	0	9	0	29	31	1	17	99.6	27	0
Nc1nccc2scc(-c3ccc4c(c3)CCN4C(=O)Cc3cc(F)ccc3F)c12 [GSK2587663]	0	10	0	3	0	9	20	0	0	0	4	0	9	0	0	0	5	67	0	0
CS(=O)(=O)CCNCc1ccc(-c2ccc3ncnc(Nc4ccc(OCc5ccccc5)c(Cl)c4)c3c2)o1.Cl [GW574783]	0	0	0	1	0	5	16	0	0	0	3	9	23	10	0	3	15	85	0	23
